The values below come from PubChem BioAssay AID1259420 (Broad Institute, 2018).

Out of some 1,000 compounds screened, about 250 (25%) were called active. Inconclusive results (about 31%) are left out. The list is a sample of the results. Measured potencies and affinities stand elsewhere. Values without a mark were called inactive. The rule behind the calls is not given here.

The nature of the experiment: T. gondii intracellular growth, IFN-gamma absent, dose response, cell-based (AID 1259420).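 Note: host cells were HeLa; final incubation lasted 72 hours.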 The conditions noted are these: Toxoplasma gondii growth in host cells, no IFN-gamma.

Regarding `CCn1cc(NC(=O)c2cccc(CN3C[C@@H](C)O[C@@H](C)C3)c2)nn1`, where the note is “at 19.5 µM unless noted”, the max activity was -7.36% [at 0.3 µM].
In the case of `CN(C)C(=O)c1ccc2nnc3ncn(Cc4ccccc4)c3c2c1`, the max activity (at 19.5 µM unless noted) is 9.7% [at 2.6 µM].
For `CS(=O)(=O)N1CC(=O)N2[C@H](CO)[C@@H](c3ccc(C#Cc4ccc(F)cc4)cc3)[C@H]2C1`, the max activity (at 19.5 µM unless noted) was 15.4%.
Same read-out and setting: under `O=C(c1ccc(F)cc1)N1CC(=O)N2[C@H](CO)[C@@H](c3ccc(C#CCC4CCCC4)cc3)[C@@H]2C1` stands 23.3%.
As for `O=C(Cc1ccccn1)N1CC(=O)N2[C@H](CO)[C@@H](c3ccc(C#CCC4CCCC4)cc3)[C@@H]2C1`, under “at 19.5 µM unless noted”, the max activity was 18.5%.
As to `O=C(Cc1ccccn1)N1CC(=O)N2[C@H](CO)[C@@H](c3ccc(C#CCC4CCCC4)cc3)[C@H]2C1`, the max activity (at 19.5 µM unless noted) is 20.5%.
Take `O=C(Cc1ccccn1)N1CC(=O)N2[C@H](C1)[C@H](c1ccc(C#CCC3CCCC3)cc1)[C@@H]2CO`: under “at 19.5 µM unless noted”, the max activity was 12.6%.
Still for that read-out and setting: under `CS(=O)(=O)N1CC(=O)N2[C@H](C1)[C@@H](c1ccc(C#Cc3ccc(F)cc3)cc1)[C@@H]2CO` stands 5.83% [at 2.6 µM]; under `CS(=O)(=O)N1CCOC2C(COc3ncccn3)CCC21` (stereo unspecified), -15% [at 0.3 µM]; under `CCOC(=O)c1c(C)[nH]c(-c2ccccc2)c1-c1ccccc1`, 4.75% [at 10 µM].
For `O=C(O)c1ccc(C2C(=O)NNCC2N2CCCC2)s1` (stereo unspecified), the max activity was 8.24% (at 0.16 µM) and 10.9% (at 19.5 µM).
With `Fc1cccnc1OC1COC2(CCN(Cc3ccsc3)CC2)C1` (stereo unspecified), the max activity (at 19.5 µM unless noted) is 18.6%.
On the same count and under the same terms, then `C[C@@H](N)C1CCC(C(=O)Nc2ccncc2)CC1` (stereo partly specified), with -12.3% [at 0.08 µM].
In the case of `Cc1cccc(-n2ncc3c(NC4CCCCCCCCCCC4)ncnc32)c1`, where the note is “at 19.5 µM unless noted”, the max activity was 8.82% [at 10 µM].
Still for that read-out and setting: then `COc1ccc(C#Cc2ccc([C@@H]3[C@H]4CN(C(=O)NC(C)C)CC(=O)N4[C@H]3CO)cc2)cc1`, with 9.38% [at 0.6 µM]; and `COc1ccc(C#Cc2ccc([C@H]3[C@H]4CN(C(=O)NC(C)C)CC(=O)N4[C@H]3CO)cc2)cc1`, with 13% [at 10 µM]; and `COc1cccc(NC(=O)N2CC(=O)N3[C@H](C2)[C@H](c2ccc(C#CCC4CCCC4)cc2)[C@@H]3CO)c1`, with 38.8% [at 21 µM].
The same measure, in the same setting: under `COc1cccc(NC(=O)N2CC(=O)N3[C@@H](CO)[C@@H](c4ccc(C#CCC5CCCC5)cc4)[C@@H]3C2)c1` stands 9.07% [at 21 µM].
As to `COc1ccc(C#Cc2ccc([C@@H]3[C@H](CO)N4C(=O)CN(C(=O)NC(C)C)C[C@@H]34)cc2)cc1`, the max activity reads like this: (at 5 µM) -8.81%; (at 19.5 µM) -6.49%.
